# Source: PubChem BioAssay (NCATS)
# Several values for one entry are separate records, joined by “and”; a condition that tells them apart may be missing. Equal values may be shown once. Results filed as inconclusive are left out. Where a call stands in place of a potency, no number is given. Values without a mark were called inactive. Activity calls are given as the source filed them. Calls follow the shape of the dose curve; as a rule, active = well fitted curve in the direction sought with a large enough effect; inconclusive = small, poorly fitted or top-dose-only effect, or another doubt; inactive = no such curve, though single readings can be large; an effect the other way counts as inactive or inconclusive.
# Experiments:
# [1] = test system: TAB165; assay: qHTS profiling for inhibitors of Plasmodium falciparum proliferation (AID 504749); also: nearly all actives have a fitted effect of over 60% in size; conditions: P. falciparum in erythrocytes, SYBR Green DNA, 72 h; series mostly up to 28.7 µM
# Summary of the method: (§1)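 P. falciparum-infected erythrocytes (0.3% parasitemia, 2.5% hematocrit) incubated with compound 72 h at 37 C, 5% CO2. Parasite DNA detected by SYBR Green after lysis, overnight at room temperature; normalised to 0.29 uM artemisinin and DMSO.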
# [2] = test system: W2; assay: as above; conditions: P. falciparum in erythrocytes, SYBR Green DNA, 72 h; series mostly up to 28.7 µM
# Summary of the method: as §1
# [3] = test system: CRL-7250; assay: Cytotoxic Profiling of Annotated Libraries Using Quantitative High-Throughput Screening (AID 1296008); conditions: Five cell lines viability, CellTiter-Glo ATP luminescence, 48-72 h; max response: stronger effect = lower value; also: nearly all actives have a fitted effect of over 60% in size
# Summary of the method: (§2)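 Cells exposed to compounds for 48 or 72 hr at 37 degrees Celsius. Viability read as ATP-coupled luminescence with CellTiter-Glo after 10 min at room temperature.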
# [4] = test system: HEK293; assay: as above; conditions: Five cell lines viability, CellTiter-Glo ATP luminescence, 48-72 h; max response: stronger effect = lower value
# Summary of the method: as §2
# [5] = test system: HaCat; assay: as above; conditions: Five cell lines viability, CellTiter-Glo ATP luminescence, 48-72 h; max response: stronger effect = lower value
# Summary of the method: as §2
# [6] = test system: KB-3-1; assay: as above; conditions: Five cell lines viability, CellTiter-Glo ATP luminescence, 48-72 h; max response: stronger effect = lower value
# Summary of the method: as §2
# [7] = test system: NIH3T3; assay: as above; conditions: Five cell lines viability, CellTiter-Glo ATP luminescence, 48-72 h; max response: stronger effect = lower value
# Summary of the method: as §2
# [8] = test system: HACAT; assay: qHTS assay to identify novel small-molecules to repurpose for Merkel cell carcinoma treatment (AID 1296009); conditions: MCC and control cell lines, CellTiter-Glo viability, 72 h; also: nearly all actives have a fitted effect of over 60% in size
# Summary of the method: (§3)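 Cells were treated for 72 hr at 37 degree celsius with compounds in 8- or 11-point dose response. Viability was read by CellTiter-Glo luminescence, normalized to no-cell (cytotoxicity) and DMSO controls.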
# [9] = test system: MCC-13; assay: as above; conditions: MCC and control cell lines, CellTiter-Glo viability, 72 h; series mostly up to 46 µM
# Summary of the method: as §3
# [10] = test system: MKL-1; assay: as above; conditions: MCC and control cell lines, CellTiter-Glo viability, 72 h; series mostly up to 46 µM
# Summary of the method: as §3
# [11] = test system: MKL-2; assay: as above; conditions: MCC and control cell lines, CellTiter-Glo viability, 72 h; series mostly up to 46 µM
# Summary of the method: as §3
# [12] = test system: NIH3T3; assay: as above; conditions: MCC and control cell lines, CellTiter-Glo viability, 72 h
# Summary of the method: as §3
# [13] = test system: UISO; assay: as above; conditions: MCC and control cell lines, CellTiter-Glo viability, 72 h; series mostly up to 46 µM
# Summary of the method: as §3
# [14] = test system: WaGa; assay: as above; conditions: MCC and control cell lines, CellTiter-Glo viability, 72 h; series mostly up to 46 µM
# Summary of the method: as §3
# [15] = test system: C33A; assay: Primary qHTS to identify gynecologic anti-cancer compounds using libraries of approved drugs and bioactive compounds (AID 1345084); conditions: Gynecologic cancer cell panel viability, ATPlite luminescence, 48 h; series mostly up to 57.5 µM; also: nearly all actives have a fitted effect of over 55% in size
# Summary of the method: (§4)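 ATP-based viability (ATPlite), 1,000 cells/well, 16 h pre-incubation, 48 h compound at 37 C, 5% CO2, 15 min RT before read.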
# [16] = test system: CAOV3; assay: as above; conditions: Gynecologic cancer cell panel viability, ATPlite luminescence, 48 h; series mostly up to 57.5 µM
# Summary of the method: as §4
# [17] = test system: CASKI; assay: as above; conditions: Gynecologic cancer cell panel viability, ATPlite luminescence, 48 h; series mostly up to 57.5 µM
# Summary of the method: as §4
# [18] = test system: Es-2; assay: as above; conditions: Gynecologic cancer cell panel viability, ATPlite luminescence, 48 h; series mostly up to 57.5 µM
# Summary of the method: as §4
# [19] = test system: MCC-26; assay: qHTS assay to identify novel small-molecules to repurpose for Merkel cell carcinoma treatment (AID 1296009); conditions: MCC and control cell lines, CellTiter-Glo viability, 72 h; series mostly up to 46 µM; also: nearly all actives have a fitted effect of over 60% in size
# Summary of the method: as §3
# [20] = test system: HEK293T; assay: as above; conditions: MCC and control cell lines, CellTiter-Glo viability, 72 h
# Summary of the method: as §3
# [21] = at 44.8 µM (top of the series) unless noted
# Potency is read from the fitted curve at half-maximal effect.
smiles,measurement,setting,value
Cc1oc(=O)oc1CN1CCN(c2cc3c(cc2F)c(=O)c(C(=O)O)c2n3C(C)S2)CC1 (centres undefined),Potency,[1],5.01 µM (active)
same,Potency,[2],4.78 µM (active)
same,max response,[3],-3.57% and 1.83%
same,max response,[4],0.387% and 0.715%
same,outcome,[5],inactive
same,max response,[6],23.6%
same,outcome,[6],inactive
same,max response,[7],-0.29%
same,outcome,[7],inactive
same,outcome,[8]; [21],inactive
same,Potency,[9],inactive
same,Potency,[10],inactive
same,Potency,[11],inactive
same,outcome,[12]; [21],inactive
same,Potency,[13],inactive
same,Potency,[14],inactive
same,Potency,[15],inactive
same,Potency,[16],inactive
same,Potency,[17],inactive
same,Potency,[18],inactive
CCCCS(=N)(=O)CCC(N)C(=O)O (centres undefined),max response,[3],-8.66%
same,max response,[4],-11.7%
same,outcome,[5],inactive
same,max response,[6],-5.13%
same,max response,[7],-0.0148%
same,outcome,[8]; [21],inactive
same,Potency,[19],inactive
same,Potency,[10],inactive
same,Potency,[13],inactive
same,Potency,[14],inactive
COC(=O)Nc1nc2ccc(C(=O)c3ccccc3)cc2[nH]1,Potency,[1],inactive
same,Potency,[3],5.9 µM (active)
same,max response,[4],-90.7%
same,max response,[5],4.64%
same,outcome,[5],inactive
same,Potency,[6],0.623 µM (active)
same,Potency,[7],18.8 µM (active) and 2.64 µM (active)
same,outcome,[8]; [21],inactive
same,Potency,[9],3.72 µM (active)
same,Potency,[13],4.18 µM (active)
same,Potency,[16],inactive
same,Potency,[18],2.82 µM (active)
N[C@@H](C(=O)N[C@@H]1C(=O)N2C(C(=O)O)=C(Cl)CS[C@H]12)c1ccccc1,Potency,[1],inactive
same,Potency,[2],inactive
same,max response,[3],3.96% and -9.13%
same,outcome,[4],inactive
same,outcome,[5],inactive
same,max response,[6],16.8% and 8.23%
same,outcome,[7],inactive
same,outcome,[8]; at 9.27 µM (top of the series),inactive
same,outcome,[8]; at 44.8 µM (top of the series),inactive
same,outcome,[20]; at 9.27 µM (top of the series),inactive
same,outcome,[20]; at 44.8 µM (top of the series),inactive
same,Potency,[9],inactive
same,Potency,[19],inactive
same,Potency,[10],inactive
same,Potency,[11],inactive
same,outcome,[12]; at 9.27 µM (top of the series),inactive
same,outcome,[12]; at 44.8 µM (top of the series),inactive
same,Potency,[13],inactive
same,Potency,[14],inactive
same,"activity change, negative = cytotoxicity",[15],7.76% [at 11.6 µM]
same,"activity change, negative = cytotoxicity",[16],16.8% [at 11.6 µM]
same,"activity change, negative = cytotoxicity",[17],2.82% [at 11.6 µM]
same,"activity change, negative = cytotoxicity",[18],3.68% [at 11.6 µM]
CC(C)NCC(O)c1ccc(NS(C)(=O)=O)cc1 (centres undefined),Potency,[1],inactive
same,Potency,[2],inactive
same,outcome,[3],inactive
same,max response,[4],0.785%
same,outcome,[5],inactive
same,max response,[6],2.03% and 6.79%
same,max response,[7],4.22%
same,outcome,[8]; [21],inactive
same,Potency,[9],inactive
same,Potency,[19],inactive
same,Potency,[10],inactive
same,Potency,[11],inactive
same,Potency,[13],inactive
same,Potency,[14],inactive
